Experimental data published in PubChem BioAssay AID1159580 (chemical genetic matrix, 2015).
Hit rate of the full screen: of about 5,500 compounds, about 2,000 (36%) were called active. Inconclusive results (about 18%) are left out. Cut-off read from the data, not from the text of the source: active = normalized growth mostly below about 0.91 (no sharp cut-off); inconclusive = no clear call, values can overlap the other calls; inactive = mostly above about 0.92. The list shows a part of the results.

Assay: chemical genetic growth profiling, strain panel (AID 1159580);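 note: tested at 20 µM; growth read once vehicle control cultures reached saturation at 30 °C; 1 = growth at the plate median or of vehicle wells; lower values mean less growth of the strain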
Conditions: S. cerevisiae deletion strains, growth OD

Measured: normalized growth

O=C1c2ccccc2C(=O)c2c(O)c(O)cc(O)c21
active: locus YAL021C, strain ccr4, hits give low values 0.105 | locus YAL026C, strain drs2, hits give low values 0.209 | locus YAL030W, strain snc1, hits give low values 0.471 | locus YBL061C, strain skt5, hits give low values 0.403 | locus YBR009C, strain hhf1, hits give low values 0.415 | locus YBR023C, strain chs3, hits give low values 0.35 | locus YBR171W, strain sec66, hits give low values 0.541 | locus YBR231C, strain swc5, hits give low values 0.228 | locus YBR279W, strain paf1, hits give low values 0.478 | locus YCL011C, strain gbp2, hits give low values 0.436 | locus YCL016C, strain dcc1, hits give low values 0.492 | locus YCL061C, strain MRC1, hits give low values 0.503 | locus YCL069W, strain vba3, hits give low values 0.426 | locus YCR088W, strain abp1, hits give low values 0.548 | locus YDL005C, strain med2, hits give low values 0.114 | locus YDL040C, strain nat1, hits give low values 0.639 | locus YDR001C, strain nth1, hits give low values 0.583 | locus YDR069C, strain doa4, hits give low values 0.22 | locus YDR137W, strain rgp1, hits give low values 0.136 | locus YDR159W, strain sac3, hits give low values 0.475 | locus YDR195W, strain ref2 0.766 | locus YDR297W, strain sur2, hits give low values 0.47 | locus YDR334W, strain swr1, hits give low values 0.206 | locus YDR335W, strain msn5, hits give low values 0.386 | locus YDR392W, strain spt3, hits give low values 0.164 | locus YEL003W, strain gim4, hits give low values 0.392 | locus YEL037C, strain rad23, hits give low values 0.421 | locus YEL061C, strain CIN8 (second series), hits give low values 0.494 | locus YER015W, strain faa2, hits give low values 0.323 | locus YER016W, strain bim1, hits give low values 0.505 | locus YER111C, strain swi4, hits give low values 0.223 | locus YER155C, strain BEM2 (second series), hits give low values 0.248 | locus YFR010W, strain ubp6, hits give low values 0.412 | locus YGL167C, strain pmr1, hits give low values 0.212 | locus YGL173C, strain kem1, hits give low values 0.193 | locus YGL227W, strain vid30, hits give low values 0.627 | locus YGL240W, strain doc1, hits give low values 0.383 | locus YGL253W, strain hxk2, hits give low values 0.262 | locus YHR013C, strain ard1, hits give low values 0.293 | locus YHR027C, strain rpn1, hits give low values 0.268 | locus YHR030C, strain SLT2, hits give low values 0.183 | locus YHR079C, strain IRE1, hits give low values 0.202 | locus YHR142W, strain chs7, hits give low values 0.242 | locus YJL092W, strain hpr5, hits give low values 0.529 | locus YJL095W, strain BCK1 (second series), hits give low values 0.121 | locus YJL095W, strain BCK1, hits give low values 0.192 | locus YJL115W, strain asf1, hits give low values 0.431 | locus YJL129C, strain trk1, hits give low values 0.396 | locus YJL154C, strain vps35, hits give low values 0.489 | locus YJL164C, strain tpk1, hits give low values 0.339 | locus YJL166W, strain qcr8, hits give low values 0.327 | locus YJL187C, strain SWE1, hits give low values 0.434 | locus YJR066W, strain TOR1, hits give low values 0.174 | locus YKL160W, strain elf1, hits give low values 0.507 | locus YKR026C, strain gcn3, hits give low values 0.665 | locus YKR091W, strain srl3, hits give low values 0.648 | locus YLL001W, strain dnm1, hits give low values 0.39 | locus YLL026W, hits give low values 0.444 | locus YLL041C, strain sdh2, hits give low values 0.584 | locus YLR027C, strain aat2, hits give low values 0.435 | locus YLR113W, strain HOG1, hits give low values 0.199 | locus YLR221C, strain rsa3, hits give low values 0.414 | locus YLR258W, strain gsy2, hits give low values 0.455 | locus YLR262C, strain YPT6 (second series), hits give low values 0.141 | locus YLR320W, strain mms22, hits give low values 0.266 | locus YLR342W, strain FKS1, hits give low values 0.443 | locus YLR357W, strain rsc2, hits give low values 0.534 | locus YLR370C, strain arc18, hits give low values 0.293 | locus YLR384C, strain iki3, hits give low values 0.401 | locus YML120C, strain ndi1, hits give low values 0.334 | locus YMR058W, strain fet3, hits give low values 0.33 | locus YMR125W, strain sto1, hits give low values 0.699 | locus YMR129W, hits give low values 0.557 | locus YMR205C, strain PFK2, hits give low values 0.356 | locus YMR231W, strain pep5, hits give low values 0.296 | locus YNL071W, strain lat1, hits give low values 0.306 | locus YNL183C, strain NPR1, hits give low values 0.159 | locus YNL209W, strain ssb2, hits give low values 0.252 | locus YNL248C, strain rpa49, hits give low values 0.336 | locus YNL322C, strain KRE1 (second series), hits give low values 0.424 | locus YNR049C, strain mso1, hits give low values 0.489 | locus YOR001W, strain rrp6, hits give low values 0.446 | locus YOR070C, strain gyp1, hits give low values 0.439 | locus YOR080W, strain dia2, hits give low values 0.435 | locus YOR083W, strain WHI5, hits give low values 0.399 | locus YOR106W, strain vam3, hits give low values 0.193 | locus YOR231W, strain MKK1, hits give low values 0.197 | locus YOR265W, strain rbl2, hits give low values 0.447 | locus YOR270C, strain vph1, hits give low values 0.165 | locus YOR290C, strain snf2, hits give low values 0.282 | locus YPL051W, strain arl3, hits give low values 0.168 | locus YPL078C, strain atp4, hits give low values 0.344 | locus YPL106C, strain sse1, hits give low values 0.491 | locus YPL240C, strain hsp82, hits give low values 0.497 | locus YPL256C, strain CLN2, hits give low values 0.228
